Screens: PubChem, National Center for Advancing Translational Sciences (NCATS)
Shown are actives, neighbours in structure and some others; about 5.4% of the full set was active somewhere.
IMPase Li cell: qHTS Assay for Identifying the Cell-Membrane Permeable IMPase Inhibitors: Potentiation with Lithium; CHO-M1 cells, IP1 TR-FRET (IP-One), carbachol + lithium; Potency, µM (doses to about 59.4 µM), hits mostly inhibitors; actives 0.35% (n = 210,000); AID 1457, 2008;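 also: IP1 builds up when IMPase is blocked and the TR-FRET signal falls; nearly all actives have a fitted effect of over 50% in size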
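CHO cells stably expressing M1 receptor (2000/well) were cultured 16–30 h, then exposed to compounds with a small lithium addition for 30 min at 37C. IP1 was measured by TR-FRET competition; AC50 from Hill fits.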
ALOX12 inhib: qHTS Assay for Inhibitors of 12-hLO (12-human lipoxygenase) | actives 0.12% (n = 150,000) | Potency, µM (doses to about 57.1 µM), usual class: inhibitors | purified 12-hLO, xylenol orange hydroperoxide absorbance; also: nearly all actives have a fitted effect of over 55% in size
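Purified human 12hLO (150 nM final) was preincubated with compounds for 15 min at room temperature in 25 mM Hepes pH 7.0, 0.01% Triton X-100, then reacted with 40 uM arachidonic acid for 30 min. Hydroperoxide was detected with ferrous iron/xylenol orange.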
IMPase cell inh: qHTS Assay for Identifying the Cell-Membrane Permeable IMPase Inhibitors; CHO-M1 cells, IP1 accumulation, HTRF TR-FRET ratio; inhibition (IP1 accumulation), % at 46.1 µM; 120,000 tested, under 10 active; AID 901, 2007; active = well fitted curve in the direction sought with a large enough effect in the signal ratio, not every such curve was filed as active; inconclusive = small, poorly fitted or top-dose-only effect, or a change in a side signal; inactive = no such curve, though single readings can be large or run the other way; the % refers to the signal ratio;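 also: cells stimulated with carbachol in lithium chloride buffer; higher means more IMPase inhibition seen as more IP1 and lower FRET ratio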
Target sequence (P97697 whole entry, looked up): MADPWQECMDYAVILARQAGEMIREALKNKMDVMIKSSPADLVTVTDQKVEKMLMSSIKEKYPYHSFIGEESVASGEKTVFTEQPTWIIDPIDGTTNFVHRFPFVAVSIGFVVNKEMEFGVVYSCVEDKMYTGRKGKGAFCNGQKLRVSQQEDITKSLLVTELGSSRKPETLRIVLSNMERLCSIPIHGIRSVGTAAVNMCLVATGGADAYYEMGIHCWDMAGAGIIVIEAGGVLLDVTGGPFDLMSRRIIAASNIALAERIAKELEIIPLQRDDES
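Carbachol-driven Gq signalling in CHO-M1 cells (2000/well) generates IP1. Compounds that block IMPase raise IP1 and so reduce the FRET signal from Eu-anti-IP1 and d2-IP1 after a 10 min room-temperature lysis.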
15-hLO-2 inh: qHTS Assay for Inhibitors of 15-hLO-2 (15-human lipoxygenase 2); Polyunsaturated fatty acid lipoxygenase ALOX15B (Homo sapiens), O15296; purified 15hLO-2, xylenol orange hydroperoxide absorbance; Potency, µM (titrated, usually from 57.1 µM), actives largely listed as inhibitors; actives 0.56% (n = 110,000); also: nearly all actives have a fitted effect of over 60% in size
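Purified human 15hLO-2 (50 nM final) preincubated with compounds 15 min at room temperature in 25 mM Hepes pH 7.5, 0.01% Triton X-100, then 45 uM arachidonic acid added for 90 min; hydroperoxide detected via ferrous/xylenol orange, 573/405 nm absorbance ratio.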
HPGD inh: qHTS Assay for Inhibitors of HPGD (15-Hydroxyprostaglandin Dehydrogenase) | 15-hydroxyprostaglandin dehydrogenase [NAD(+)] (Homo sapiens), P15428 | purified HPGD, NADH fluorescence kinetic, PGE2 substrate | Potency, µM, actives largely listed as inhibitors | actives 4.3% (n = 150,000); active = well fitted inhibition curve with a large enough effect, not every such curve was filed as active; inconclusive = small, poorly fitted or top-dose-only effect, or another doubt; inactive = no such curve, though single readings can be large or run the other way
Target sequence (P15428 whole entry, looked up): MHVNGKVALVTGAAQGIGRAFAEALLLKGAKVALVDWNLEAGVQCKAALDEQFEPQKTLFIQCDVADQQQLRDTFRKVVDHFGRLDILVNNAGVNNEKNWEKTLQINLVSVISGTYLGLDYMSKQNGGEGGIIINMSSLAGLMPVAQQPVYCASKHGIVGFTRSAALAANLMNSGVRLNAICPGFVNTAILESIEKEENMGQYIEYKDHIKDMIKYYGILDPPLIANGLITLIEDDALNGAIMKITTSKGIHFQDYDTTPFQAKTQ
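20 nM HPGD preincubated 15 min at room temperature with compound in 50 mM Tris-HCl pH 8, 0.01% Tween 20. Started with 1 mM NAD+ and 30 uM prostaglandin E2; NADH fluorescence (360/450 nm) read 5 times over 30-s intervals, last minus first.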
PNC inhibitor: High Content Assay for Compounds that inhibit the Assembly of the Perinucleolar Compartment; PC3M PTB-GFP, PNC prevalence imaging, 16 h; stronger effect = lower value; activity change (PNC), negative = inhibition, % at 10 µM; actives 3.1% (n = 140,000);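 active = readout at or below -70, meaning at least 70% loss of cells showing the perinucleolar compartment, a nuclear body marking cancer cells; inconclusive = readout between -30 and a set limit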
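PC3M cells stably expressing PTB-GFP, 750–1000 cells/well, treated 16 h at 37 °C with compound (23 nl of library stock), in duplicate. After paraformaldehyde fixation and Hoechst stain, imaged at 20x; PNC prevalence scored by image analysis.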
A number is an active result; - = inactive; ? = inconclusive; . = no result given; [ ] = dose if it differs, or a comment. Unless noted, calls follow the shape of the dose curve; as a rule, active = well fitted curve in the direction sought with a large enough effect; inconclusive = small, poorly fitted or top-dose-only effect, or another doubt; inactive = no such curve, though single readings can be large; an effect the other way counts as inactive or inconclusive.

SMILES	IMPase Li cell	ALOX12 inhib	IMPase cell inh	15-hLO-2 inh	HPGD inh	PNC inhibitor
Cc1cc(C)nc(SCNC(=O)c2ccc(Cl)cc2)n1	-	-	-	-	28µM	-
O=C(O)CCCc1ccc2ccccc2c1	-	-[11.4 µM]	.	-[11.4 µM]	-	.
Fc1cccc(NC(=S)NCc2ccccn2)c1	-	-	.	.	?	-91
O=C(Cc1ccc([N+](=O)[O-])cc1)N1CCCCCC1	-	.	.	.	.	.
Fc1ccc(CSc2nnc(-c3cccs3)o2)cc1	-	-	-	-	16µM	?
Cc1ccc(N2C(=O)[C@@H]3C(c4ccc(F)cc4)=NO[C@@H]3C2=O)cc1	-	-	-	-	-	-95
Cc1onc(-c2c(Cl)cccc2Cl)c1C(=O)N[C@H]1C(=O)N2[C@H]1SC(C)(C)[C@H]2C(=O)O	-	-	-	-	10µM	.
O=C(N/N=C\c1cn[nH]c1-c1ccccc1)c1ccc([N+](=O)[O-])cc1	-	-	.	.	-	-
CCCCNC(=O)c1onc(CSc2cc(C)ccc2C)c1C(=O)O	-	-	-	-	-	-
O=C(O)c1cncc(C(=O)O)c1	-	-[11.4 µM]	.	-[11.4 µM]	-	.
COC(=O)c1ccccc1O	-	-	.	-	-	.
COc1ccc(NCc2nc3ccccc3n2CCOc2ccccc2)cc1	-	-	-	-	-	?
CC1CCc2c(sc3nc(SCC(=O)NCc4ccco4)nc(N)c23)C1 (stereo not given)	-	-	-	-	14µM	-
CCc1ccc(/C=C/C(=O)c2cc(Br)ccc(=O)c2O)cc1	-	?	-	?	15.8µM	-
Cc1ccc(C(C)C)c(OCc2ccc(C(=O)N/N=C/c3ccc(O)c(O)c3)cc2)c1	-	-	.	.	?	-124
CC1CCCN(C(=O)c2ccc(CNc3c(N4CCCCC4)c(=O)c3=O)cc2)C1 (stereo not given)	-	-	-	-	0.282µM	-
O=C(CSc1nc2ccccc2c(=O)[nH]1)N1CCCCCC1	-	-	-	-	?	-
Cc1ccc(/C=C/C(=O)N2CCc3ccccc3C2)cc1	-	-	-	-	14µM	-
Nc1nc(SCc2ccc(Cl)cc2Cl)nc2nc3c(cc12)CCCC3	-	-	.	.	-	-83
CCOC(=O)c1sc(=S)n(-c2ccc(C)cc2)c1N	-	.	.	.	.	.
O=C(c1cc(-c2ccccc2)on1)N1CCc2ccccc2C1	-	.	.	.	.	.
O=C(NCc1ccccn1)Nc1ccc(Cl)c(Cl)c1	-	-	-	.	-	-84
Cc1c(C(=O)N(C)C2CCCCC2)sc2nc3ccc(N)cc3n12	-	-[0.00818 µM]	.	-[0.0915 µM]	8.91µM	.
Cc1cc(N/N=C/c2cccc(Cl)c2)nc(NCc2ccccc2)n1	-	-	.	.	-	-
COCCNC(=O)c1cc2nc3c(c(C(F)(F)F)n2n1)CCc1ccccc1-3	-	.	.	.	.	.
CCCC(=O)Nc1ccc2c(c1)C(=O)N(CCC(=O)O)C2=O	-	-	-	-	?	-
CCSC1=N/C(=C\c2ccc(C(=O)O)cc2)C(=O)S1	-	-	-	-	-	-
Cc1ccccc1C=Nc1ccccc1C(N)=O	-	-	.	.	?	-86.0
COc1ccc(O)c(C(=O)CC(=O)c2ccc(F)cc2)c1	-	?	-	-	-	-
O=C(CSc1nnc(Cc2ccccc2)o1)NC1CC2CCC1C2 (stereo not given)	-	-	-	-[2.29 µM]	-	?
